Experimental data as given in PubChem BioAssay AID1650 (Southern Research Specialized Biocontainment Screening …, 2009).
Potency and affinity values are given separately. The source made the active and inactive calls. No rule for the calls is given here.

Assay: host cell cytotoxicity of antiviral hits, dose response, cytotoxicity control for West Nile virus antiviral project, secondary assay (AID 1650)
Conditions: Mammalian host cell viability, cytotoxicity counter-screen; series mostly up to 10 µM; viability: at the top concentration

| Structure (SMILES) | viability |
| --- | --- |
| COc1ccc(-n2c(=S)[nH]c3cc(C(=O)NCc4cccnc4)ccc3c2=O)c(OC)c1 | 86.9% [at 20 µM] (inactive) |
| Cn1c(N/N=C/c2c[nH]c3ccccc23)nc2ccccc21 | 80.1% (inactive) |
| CC(C)Cc1nc2oc3c(NCCCN4CCOCC4)ncnc3c2c2c1CCC2 | 80.2% (inactive) |
| CCCCN(CC)CCNC(=S)Nc1ccc2nc(N3CCN(C)CC3)cc(C)c2c1 | 84.8% (inactive) |
| CN(C)CC(O)COc1ccc(C(C)(C)c2ccc(OCC(O)CN(C)C)cc2)cc1 (stereo not given) | 89.6% (inactive) |
| Cc1ccc2cc(C#N)c(N3CCCN(C(=S)NCCCN(C)C)CC3)nc2c1 | 79.4% (inactive) |
| Cc1ccc(-c2cc(C(=O)N(C)Cc3cnn(C)c3C)c3cc(Br)ccc3n2)cc1 | 90.5% (inactive) |
| CC(NC(=O)/C=C/c1cnc2ccccc2n1)C12CC3CC(CC(C3)C1)C2 (stereo not given) | 78.4% (inactive) |
| Cc1ccc(NC(=S)N(CCCN2CCCC2)Cc2cccn2Cc2ccc(Cl)cc2)cc1C | 86.5% (inactive) |
| COc1ccc(OCC(O)Cn2c(=N)n(Cc3ccccc3)c3ccccc32)cc1 (stereo not given) | 73.8% (inactive) |
| CCCN(CCC)CCCNC(=S)Nc1ccc2nc(N3CCCC3)cc(C)c2c1 | 78% [at 20 µM] (inactive) |
| O=C(COc1ccc(Cl)cc1)NCCSCc1cccc(Cl)c1 | 90.4% [at 20 µM] (inactive) |
| COc1ccccc1NC(=O)N1CCn2c(nc3ccccc32)C1 | 92.2% [at 20 µM] (inactive) |
| CCN(CC)CCNC(=O)c1ccc(NC(=O)c2cccc(S(=O)(=O)N3c4ccccc4CC3C)c2)cc1 (stereo not given) | 85.1% (inactive) |
| Cc1ccccc1CN(CC(=O)Nc1cccc([N+](=O)[O-])c1)S(=O)(=O)c1ccc(Cl)cc1 | 80.2% (inactive) |
| Cc1nc([N+](=O)[O-])c(Br)n1CC(=O)c1ccc(Cl)cc1 | 79.3% [at 20 µM] (inactive) |
| CCOc1ccc(-c2cc(C(=O)NCCCN3CCN(CC)CC3)c3ccccc3n2)cc1 | 82% (inactive) |
| O=C(c1ccc2c(=O)n(Cc3ccc4c(c3)OCO4)c(=O)[nH]c2c1)N1CCN(c2ccccc2)CC1 | 87.6% [at 20 µM] (inactive) |
| Cc1ccc(-c2nc3ccccc3s2)cc1NC(=S)NC(=O)c1cccc2ccccc12 | 88.9% (inactive) |
| C=CCn1cc(C(=O)NCCCOCC)c(=O)c2cc(S(=O)(=O)N(CC)CC)ccc21 | 84.2% (inactive) |

| Structure (SMILES) | viability |
| --- | --- |
| CCOC(=O)C(CC)(CC)C(=O)/C=C/c1cccc(Br)c1 | 90.1% (inactive) |
| CCN(CCCNC(=O)c1cc2c(-c3cccc(OC)c3)nn(C)c2s1)Cc1ccccc1 | 74.6% [at 20 µM] (inactive) |
| O=C(CSc1nc2ccccc2c(=O)n1-c1ccc(F)cc1F)Nc1ccc(N2CCOCC2)cc1 | 86% [at 20 µM] (inactive) |
| CN1CCCC(CC2Oc3ccccc3Sc3ccccc32)C1 (stereo not given) | 82.1% (inactive) |
| FC(F)(F)c1nnc(-c2ccccc2)nc1Sc1ccc(Cl)cc1 | 74.5% [at 20 µM] (inactive) |
| Cc1ccc2[nH]c(=O)c(CN(CCCN(C)C)C(=O)Nc3ccc(Cl)cc3)cc2c1 | 74.7% (inactive) |
| OCCN(CCO)CC(O)COc1ccc(C23CC4CC(CC(C4)C2)C3)cc1 (stereo not given) | 90.3% (inactive) |
| O=C(NCCCN1CCOCC1)c1cc2c([nH]c3ccccc32)c(-c2cccc(Br)c2)n1 | 74.5% [at 20 µM] (inactive) |
| CCOc1ccc(C(=O)CCC(=O)O)cc1 | 87.4% (inactive) |
| COCCn1c(SCC(=O)Nc2nnc(C)s2)nnc1-c1ccncc1 | 94% [at 20 µM] (inactive) |
| CC(C)c1cc(C(=O)OCC(=O)NC(=O)NCc2ccco2)c(O)c(C(C)C)c1 | 89% [at 20 µM] (inactive) |
| OC(COc1ccc(CNCCc2ccc(C(F)(F)F)cc2)cc1)CN1CCCCC1 (stereo not given) | 91.1% (inactive) |
| COc1ccccc1NS(=O)(=O)c1cccc(NC(=O)Nc2ccc(Cl)cc2)c1 | 70.3% [at 20 µM] (inactive) |
| O=C(CNc1cccc2ccccc12)N/N=C/c1ccc([N+](=O)[O-])o1 | 82.3% (inactive) |
| Cc1cccc(-c2ccc(NC(=O)C3CCN(CC4CC4)CC3)cc2)c1 | 87.2% [at 20 µM] (inactive) |
| CCN(CC)CCNC(=O)c1sc2ncn(CC(=O)Nc3ccc(C)c(Cl)c3)c(=O)c2c1C | 75.4% [at 20 µM] (inactive) |
| O=C(Nc1ccc(F)cc1F)c1cc2ccccc2oc1=O | 93.6% (inactive) |
| CCCCCCc1c(C)nc(-n2[nH]c(C)c(CCO)c2=O)[nH]c1=O | 89.1% (inactive) |
| CCCN1CCN(CCCNC(=O)c2ccc3nc(N4CCC(C)CC4)sc3c2)CC1 | 84.4% (inactive) |
| Cc1cc(C)c(CSc2ncc(-c3ccc([N+](=O)[O-])cc3)[nH]2)c(C)c1 | 80.5% (inactive) |
